Assay results taken from PubChem BioAssay AID652067 (The Scripps Research Institute Molecular Screening Center, 2013).
In all, about 370,000 compounds went through this assay and about 5,400 (1.5%) were called active. What follows is part of a selection rich in actives, with near analogues and random picks from the rest. Unmarked numbers belong to inactive results.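 Rule for the calls: active = activation above the mean of all tested compounds plus 3 SD (cut at about 5.5% in these data); inactive = the rest.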

test system: DAF-12 nuclear receptor (Haemonchus contortus); assay: H. contortus DAF-12 nuclear receptor activators, primary screen, cell-based, luminescence, HEK293, lit1-tk-luc reporter (AID 652067); conditions: HEK293 hcDAF-12 lit1-tk-luc reporter, at 6.8 µM, stronger effect = higher value, 0% DMSO, 100% Δ7-dafachronic acid;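 note: 100% = response to 3 µM Δ7-dafachronic acid high control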

SMILES | activation
CC(NC(=O)COC(=O)c1ccc2ccccc2n1)c1ccccc1 (stereo not given) | 2.13%
COc1ccc(CSc2nnc(-c3cccc(C)c3)n2C)cc1 | -3.02%
O=S1(=O)c2c(cccc2N2CCCCC2)O[C@H](COCc2ccccc2)CN1C1CC1 | -2.09%
C#CCCN([C@H](C(=O)OC)C(C)C)S(=O)(=O)c1ccc(F)cc1Br | -1.11%
CCC(=O)Nc1ccc2c(c1)C(=O)N(C)[C@H]1CC[C@H](CC(=O)NCCOC)O[C@@H]1CO2 | -0.71%
O=C(NCCc1csc(-c2ccccc2)n1)c1ccccc1F | -1.62%
O=C(Nc1ccn(Cc2ccccc2)n1)c1n[nH]c([N+](=O)[O-])c1Cl | 5.98% (active)
c1ccc(C2=Nc3cccc4cccc(c34)N2)cc1 | 6.59% (active)
COc1ccc(S[C@]2(C(=O)N(C)C)CC(=O)N(c3ccc(OC)cc3)[C@@H]2c2ccc(OC)cc2)cc1 | -2.06%
COc1cccc(/C=C2\CC3(OC(C)=O)CCCN2C3)c1 (stereo not given) | -1.14%
COc1ccc(-c2cc(-c3nnc(SCc4ccc([N+](=O)[O-])cc4)n3N)[nH]n2)cc1 | -4.71%
Cc1nc2cc(NCc3cccs3)ccc2n1C | 1.2%
c1cncc(CNc2ccnc(-c3ccc4c(c3)OCO4)n2)c1 | 0.49%
COc1ccc(-n2c(SCC(=O)Nc3ccccc3-c3ccccc3)nnc2-c2cccnc2)cc1 | -2.71%
COc1ccc2nc(-c3ccccn3)ccc2c1 | 8.16% (active)
CC1CCCN(c2cccc3c2S(=O)(=O)N(Cc2ccc(F)cc2)[C@@H](C)[C@H](c2ccccc2)O3)C1 (stereo not given in full) | -1.13%
COc1ccc(C(C)(NC(C)=O)c2nc(-c3ccc(S(C)(=O)=O)cc3)cs2)cc1 (stereo not given) | -1.14%
Cc1ccc(OCc2nc3ccccc3n2C)cc1 | 11.3% (active)
CC(=O)N1CCN(c2ccccc2NC(=S)NC(=O)c2cc3ccccc3o2)CC1 | 7.26% (active)
N[C@@H](Cc1ccccc1)C(=O)N1CCOCC1 | -1.46%
CCOC(=O)[C@]12CCCC=C1N(Cc1ccc(OC)cc1)C(=O)[C@@H]2CC(=O)NCc1cccs1 | -0.39%
COC(=O)C1=C(C)N(Cc2ccccc2C(F)(F)F)C(=NCC2CC2)NC1c1cccc(Cl)c1 (stereo not given) | -1.98%
O=C(c1ccncc1)N1CC[C@H]2[C@H](CCCN2Cc2ccc(F)cc2)C1 | -1.38%
Cn1c(=O)cc(SCC(=O)N2CCCC2)c2cc(Cl)ccc21 | 0.28%
COc1ccc(CN(CCN2CCOCC2)C(=O)c2ccc(C)cc2)cc1OC | -0.48%
C=C1C(C(C)C)N(C)C2=NC(c3ccccc3)CC(=O)N12 (stereo not given) | -1.26%
CCNC(=O)c1cccc(NC(=O)C2CC(=O)N(CCc3ccccc3)C2)c1 (stereo not given) | -0.37%
COc1cccc(N(C(=O)CNC(=O)c2ccco2)C(C(=O)NC2CCCCC2)c2cccnc2)c1 (stereo not given) | -0.65%

SMILES | activation
O=C(CC1SCCNC1=O)Nc1ccc(Cl)cc1 (stereo not given) | 1.04%
COc1ccc(CCNC(=O)CSc2nc3c([nH]2)c(=O)n(C)c(=O)n3C)cc1 | -0.84%
C[C@@H]1CN([C@H](C)CO)C(=O)CCCn2cc(nn2)CO[C@H]1CN(C)C(=O)Nc1ccc(N2CCCCC2)cc1 | -1.32%
O=C(Cc1c[nH]c2ccccc12)N/N=C/c1cccc(F)c1 | -2.14%
COCCN1CCn2c(nc3cc(NS(C)(=O)=O)ccc32)C1 | 0.72%
Cc1cccc(N2CCN(Cc3c(C)n(C)n(-c4ccccc4)c3=O)CC2)c1C | -2.12%
CC(=O)OC12CCCN(C1)/C(=C/c1ccncc1)C2 (stereo not given) | -0.38%
O=S1(=O)c2ccc(Br)cc2OC[C@@H](Cc2ccccc2)N1Cc1cn(Cc2ccco2)nn1 | -3.82%
O=C(CSc1nc2ccccc2n1Cc1ccccc1Cl)N/N=C\c1c[nH]c2ccccc12 | 1.72%
CCOC(=O)c1c(NC(=O)C(C)Sc2c[nH]c3ccccc23)sc2c1CCC2 (stereo not given) | 5.61% (active)
CC(C)C(=O)Nc1c(C(=O)c2ccc(F)cc2)oc2ccccc12 | -1.93%
COc1ccc(C(=O)NN2C(=O)C3C(c4ccccc4)C=CC(c4ccccc4)C3C2=O)cc1 (stereo not given) | 0.07%
CSc1nc2nc3c(c(=O)n2[nH]1)CCC3 | 0.72%
COc1nc(N=C(N)N)nc2c(C)cccc12 | 6.14% (active)
COCCCNc1nc2ccccc2nc1NS(=O)(=O)c1ccc(F)cc1 | 4.77%
Clc1ccc(Nc2ccc3ccccc3n2)cc1 | 17.1% (active)
O=C(NCC(=O)N1CCN(c2ccccc2O)CC1)c1ccc2ccccc2c1 | 6.1% (active)
COC(=O)C(C(=O)OC)c1ccccc1NS(=O)(=O)c1cccc2ccccc12 | -1.63%
CN1CCOC1c1ccc(C2OCCN2C)cc1 (stereo not given) | -0.23%
CN(CC(=O)Nc1ccc(Cl)cc1)C(=O)c1ccc(COc2ccccc2)cc1 | -1.47%
c1coc(CCNc2ncnc3ccc(-c4ccc5c(c4)OCO5)cc23)c1 | 3.8%
C[C@H](O)[C@@H]1CN2CCc3ccc(-c4ccc5c(c4)OCO5)cc3[C@@H]2C[C@@H]1N(C)C(=O)C1CCCCC1 | -0.66%
O=C(O)c1n[nH]nc1-c1ccccc1 | -0.64%
O=C(Nc1cccc(F)c1)c1coc(=O)c(Br)c1 | 0.1%
O=C(Nc1cccc2cccnc12)c1ccc2sc([C@H]3C[C@H](O)[C@@H](CO)O3)nc2c1 | -3.24%
Cc1ccc(NC(=O)CC2C(=O)N(Cc3ccccc3)C(=S)N2NC(=O)c2cccc(F)c2)c(C)c1 (stereo not given) | 0.38%
COc1ccc(N2CCN(CCNS(=O)(=O)c3ccc([N+](=O)[O-])cc3)CC2)cc1 | -2.96%
